Source: PubChem BioAssay AID1159580 (chemical genetic matrix, 2015)
Where “and” joins values, the source holds several entries; their conditions need not be identical. Equal entries are not always repeated. Among all 5,500 compounds or so, about 2,000 (36%) were called active. Not shown: some 18% with an inconclusive outcome. Rule as the data show it: active = normalized growth mostly below about 0.91 (no sharp cut-off); inconclusive = no clear call, values can overlap the other calls; inactive = mostly above about 0.92. The list shows a part of the results.

Assay: chemical genetic growth profiling, strain panel (AID 1159580);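 also: tested at 20 µM; growth read once vehicle control cultures reached saturation at 30 °C; 1 = growth at the plate median or of vehicle wells; lower values mean less growth of the strain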
Conditions: S. cerevisiae deletion strains, growth OD

Measured: normalized growth

CN1CCc2cc3c(cc2C1O)OCO3 (centres undefined)
inactive: locus YAL021C, strain ccr4, active compounds read low 1.03 | locus YAL026C, strain drs2, active compounds read low 0.986 | locus YAL030W, strain snc1, active compounds read low 0.993 | locus YBL061C, strain skt5, active compounds read low 0.984 | locus YBR009C, strain hhf1, active compounds read low 1.01 | locus YBR021W, strain FUR4, active compounds read low 1.08 | locus YBR023C, strain chs3, active compounds read low 1.01 | locus YBR171W, strain sec66, active compounds read low 0.978 | locus YBR229C, strain ROT2, active compounds read low 0.954 | locus YBR231C, strain swc5, active compounds read low 0.954 | locus YBR279W, strain paf1, active compounds read low 1 | locus YCL011C, strain gbp2, active compounds read low 1.01 | locus YCL016C, strain dcc1, active compounds read low 1.01 | locus YCL029C, strain bik1, active compounds read low 0.982 | locus YCL061C, strain MRC1, active compounds read low 1 | locus YCL069W, strain vba3, active compounds read low 0.988 | locus YCR088W, strain abp1, active compounds read low 0.988 | locus YDL005C, strain med2, active compounds read low 0.992 | locus YDL035C, strain GPR1, active compounds read low 0.993 | locus YDL040C, strain nat1, active compounds read low 0.995 | locus YDL074C, strain BRE1, active compounds read low 1.03 | locus YDL101C, strain DUN1, active compounds read low 0.977 | locus YDL185W, strain tfp1, active compounds read low 0.969 | locus YDL192W, strain arf1, active compounds read low 0.998 | locus YDR001C, strain nth1, active compounds read low 0.994 | locus YDR069C, strain doa4, active compounds read low 0.969 | locus YDR101C, strain arx1, active compounds read low 1.02 | locus YDR137W, strain rgp1, active compounds read low 0.981 | locus YDR150W, strain NUM1, active compounds read low 0.987 | locus YDR159W, strain sac3, active compounds read low 0.946 | locus YDR162C, strain NBP2, active compounds read low 0.943 | locus YDR195W, strain ref2 0.934 | locus YDR297W, strain sur2, active compounds read low 1.01 | locus YDR318W, strain mcm21, active compounds read low 0.978 | locus YDR334W, strain swr1, active compounds read low 0.993 | locus YDR335W, strain msn5, active compounds read low 1.01 | locus YDR388W, active compounds read low 0.956 | locus YDR392W, strain spt3, active compounds read low 0.926 | locus YDR502C, strain sam2, active compounds read low 0.973 | locus YEL003W, strain gim4, active compounds read low 0.966 | locus YEL037C, strain rad23, active compounds read low 1 | locus YEL061C, strain CIN8 (second series), active compounds read low 0.987 | locus YEL061C, strain CIN8, active compounds read low 0.99 | locus YER015W, strain faa2, active compounds read low 0.996 | locus YER016W, strain bim1, active compounds read low 0.986 | locus YER110C, active compounds read low 0.977 | locus YER111C, strain swi4, active compounds read low 0.992 | locus YER155C, strain BEM2 (second series), active compounds read low 0.962 | locus YER155C, strain BEM2, active compounds read low 0.984 | locus YER167W, strain BCK2, active compounds read low 0.986 | locus YFR010W, strain ubp6, active compounds read low 0.979 | locus YGL078C, strain dbp3, active compounds read low 0.995 | locus YGL086W, strain mad1, active compounds read low 1.05 | locus YGL167C, strain pmr1, active compounds read low 0.989 | locus YGL173C, strain kem1, active compounds read low 0.994 | locus YGL227W, strain vid30, active compounds read low 0.986 | locus YGL240W, strain doc1, active compounds read low 0.957 | locus YGL248W, strain PDE1, active compounds read low 0.974 | locus YGL253W, strain hxk2, active compounds read low 0.988 | locus YGR135W, strain pre9, active compounds read low 0.966 | locus YGR252W, strain gcn5, active compounds read low 0.95 | locus YHR013C, strain ard1, active compounds read low 0.995 | locus YHR027C, strain rpn1, active compounds read low 0.991 | locus YHR030C, strain SLT2, active compounds read low 0.992 and 1.09 | locus YHR079C, strain IRE1 (second series), active compounds read low 0.978 | locus YHR079C, strain IRE1, active compounds read low 1.1 | locus YHR094C, strain hxt1, active compounds read low 0.968 | locus YHR129C, strain ARP1, active compounds read low 0.99 | locus YHR142W, strain chs7, active compounds read low 1.01 | locus YHR200W, strain rpn10, active compounds read low 0.964 | locus YIL066C, strain RNR3, active compounds read low 0.989 | locus YIL073C, strain SPO22, active compounds read low 0.988 | locus YIL125W, strain kgd1, active compounds read low 0.988 | locus YIR030C, strain dcg1, active compounds read low 0.977 | locus YJL092W, strain hpr5, active compounds read low 1 | locus YJL095W, strain BCK1 (second series), active compounds read low 1.01 | locus YJL095W, strain BCK1, active compounds read low 0.953 and 1.06 | locus YJL115W, strain asf1, active compounds read low 0.994 | locus YJL129C, strain trk1, active compounds read low 0.979 | locus YJL134W, strain LCB3, active compounds read low 0.989 | locus YJL154C, strain vps35, active compounds read low 0.989 | locus YJL164C, strain tpk1, active compounds read low 1 | locus YJL166W, strain qcr8, active compounds read low 0.98 | locus YJL168C, strain set2, active compounds read low 0.989 | locus YJL187C, strain SWE1 (second series), active compounds read low 0.974 | locus YJL187C, strain SWE1, active compounds read low 0.995 | locus YJR043C, strain POL32, active compounds read low 0.975 | locus YJR066W, strain TOR1, active compounds read low 0.999 | locus YJR075W, strain HOC1, active compounds read low 0.976 | locus YKL009W, strain mrt4, active compounds read low 0.964 | locus YKL068W, active compounds read low 0.989 | locus YKL085W, strain MDH1 (second series), active compounds read low 0.974 | locus YKL085W, strain MDH1, active compounds read low 0.974 | locus YKL160W, strain elf1, active compounds read low 0.996 | locus YKR001C, strain vps1, active compounds read low 0.998 | locus YKR026C, strain gcn3, active compounds read low 0.978 | locus YKR091W, strain srl3, active compounds read low 0.992 | locus YLL001W, strain dnm1, active compounds read low 0.983 | locus YLL026W, active compounds read low 0.998 | locus YLL041C, strain sdh2, active compounds read low 0.999 | locus YLR027C, strain aat2, active compounds read low 0.995 | locus YLR039C, strain RIC1, active compounds read low 0.928 | locus YLR058C, strain SHM2, active compounds read low 0.969 | locus YLR102C, strain apc9, active compounds read low 0.98 | locus YLR113W, strain HOG1, active compounds read low 1.07 | locus YLR221C, strain rsa3, active compounds read low 1 | locus YLR258W, strain gsy2, active compounds read low 1.01 | locus YLR262C, strain YPT6 (second series), active compounds read low 1.01 | locus YLR262C, strain YPT6, active compounds read low 0.911 | locus YLR268W, strain sec22, active compounds read low 1 | locus YLR320W, strain mms22, active compounds read low 0.985 | locus YLR330W, strain CHS5, active compounds read low 0.991 | locus YLR342W, strain FKS1 (second series), active compounds read low 1.04 | locus YLR342W, strain FKS1, active compounds read low 0.999 | locus YLR357W, strain rsc2, active compounds read low 0.977 | locus YLR370C, strain arc18, active compounds read low 1 | locus YLR371W, strain rom2, active compounds read low 0.985 | locus YLR384C, strain iki3, active compounds read low 0.981 | locus YLR418C, strain cdc73, active compounds read low 0.95 | locus YML016C, strain PPZ1, active compounds read low 0.992 | locus YML032C, strain rad52, active compounds read low 0.974 | locus YML120C, strain ndi1, active compounds read low 0.995 | locus YML124C, strain tub3, active compounds read low 0.983 | locus YMR058W, strain fet3, active compounds read low 1.01 | locus YMR078C, strain ctf18, active compounds read low 0.984 | locus YMR125W, strain sto1, active compounds read low 0.987 | locus YMR129W, active compounds read low 0.987 | locus YMR205C, strain PFK2, active compounds read low 0.996 | locus YMR223W, strain ubp8, active compounds read low 0.956 | locus YMR231W, strain pep5, active compounds read low 0.979 | locus YMR263W, strain SAP30, active compounds read low 0.981 | locus YMR307W, strain GAS1, active compounds read low 0.951 | locus YNL067W, strain RPL9B, active compounds read low 0.97 | locus YNL071W, strain lat1, active compounds read low 1 | locus YNL153C, strain GIM3, active compounds read low 0.968 | locus YNL183C, strain NPR1, active compounds read low 0.999 | locus YNL209W, strain ssb2, active compounds read low 1 | locus YNL233W, strain BNI4, active compounds read low 0.998 | locus YNL248C, strain rpa49, active compounds read low 1 | locus YNL250W, strain rad50, active compounds read low 0.988 | locus YNL271C, strain bni1, active compounds read low 0.982 | locus YNL298W, strain CLA4, active compounds read low 0.956 | locus YNL307C, strain MCK1, active compounds read low 0.988 | locus YNL322C, strain KRE1 (second series), active compounds read low 1 | locus YNR049C, strain mso1, active compounds read low 1 | locus YNR052C, strain pop2, active compounds read low 0.982 | locus YOL012C, strain htz1 1.7 | locus YOL147C, strain pex11, active compounds read low 0.986 | locus YOR001W, strain rrp6, active compounds read low 0.961 | locus YOR061W, strain CKA2, active compounds read low 0.969 | locus YOR069W, strain VPS5, active compounds read low 0.994 | locus YOR070C, strain gyp1, active compounds read low 0.993 | locus YOR080W, strain dia2, active compounds read low 0.977 | locus YOR083W, strain WHI5, active compounds read low 1.01 | locus YOR106W, strain vam3, active compounds read low 1.01 | locus YOR136W, strain idh2, active compounds read low 0.989 | locus YOR144C, strain elg1, active compounds read low 0.977 | locus YOR184W, strain ser1, active compounds read low 0.959 | locus YOR231W, strain MKK1, active compounds read low 1.09 | locus YOR265W, strain rbl2, active compounds read low 1.01 | locus YOR270C, strain vph1, active compounds read low 0.995 | locus YOR290C, strain snf2, active compounds read low 1.04 | locus YOR316C, strain cot1, active compounds read low 0.979 | locus YPL051W, strain arl3, active compounds read low 0.994 | locus YPL078C, strain atp4, active compounds read low 1.01 | locus YPL106C, strain sse1, active compounds read low 0.994 | locus YPL240C, strain hsp82, active compounds read low 0.99 | locus YPL241C, strain CIN2, active compounds read low 0.988 | locus YPL256C, strain CLN2, active compounds read low 1.08 | locus YPR119W, strain clb2, active compounds read low 0.982 | locus YPR141C, strain kar3, active compounds read low 0.978 | locus YPR163C, strain tif3, active compounds read low 0.987 | locus YPR167C, strain met16, active compounds read low 0.99 | strain wtn01, active compounds read low 1.04
